Measurements taken from PubChem BioAssay AID743287 (Broad Institute, 2014).
Where “and” joins values, the source holds several entries; their conditions need not be identical. Equal entries are not always repeated. In all, about 370,000 compounds went through this assay and about 2,300 (0.62%) were called active.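 How the source made its calls: active means lowest replicate activation of at least 40%, so every replicate reaches that level; inactive means the rest.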 Only a selection was taken, and actives are over-represented in it overall. The source holds several records for some structures; these can differ, active in one and inactive in another.

Assay: primary screen for activators of insulin secretion dependent on glucose, INS-1E cells, GLuc reporter luminescence (AID 743287);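 further: 0% = median of neutral control wells and 100% = median of IBMX positive control wells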
Conditions: INS-1E GLuc reporter insulin secretion, 2-3 h, at 16.6 µM, stronger effect = higher value

| SMILES | activation |
| --- | --- |
| COC(=O)[C@@H]1[C@@H](CO)[C@@H]2Cn3c(ccc(C4=CCCCC4)c3=O)[C@H]1N2CC1CC1 | 6.37% (inactive) |
| CC(=O)N1C[C@@H]2C(c3ccc(Br)cc3)[C@H](C1)N2C (stereo not given in full) | 27.1% (inactive) and -21.4% (inactive) |
| COc1cccc(CN2CCCC(C(=O)c3ccccc3SC)C2)c1O (stereo not given) | -0.167% (inactive) |
| Cc1ccc(CN2CCCC(C(=O)c3ccc4c(c3)OCO4)C2)cc1C (stereo not given) | -7.76% (inactive) |
| C[C@@H]1CN([C@H](C)CO)C(=O)CCCn2cc(nn2)CO[C@@H]1CN(C)C(=O)Oc1cccc2ccccc12 | -14.5% (inactive) |
| C/C=C/c1ccc(C2[C@@H]3CN(S(C)(=O)=O)C[C@H]2N3)cc1 (stereo not given in full) | -6.54% (inactive) |
| FC(F)(F)CN1CC2NC(C1)C2c1ccc(Br)cc1 (stereo not given) | -10.5% (inactive) |
| Clc1ccc([C@@H]2CC3CCC2N3)cn1 (stereo not given in full) | -8.41% (inactive) |
| COc1ccc2c(c1)[C@@]13CCCCC1[C@@H](C2)NCC3 (stereo not given in full) | 8.42% (inactive) |
| CC(C)Nc1nc(Cl)nc(NC(C)C)n1 | 50.3% (active) |
| FC(F)(F)CN1CC2C(c3ccc(Br)cc3)C(C1)N2CC1CC1 (stereo not given) | -3.91% (inactive) |
| COc1cccc(-c2ccc3n(c2=O)C[C@H]2[C@H](CO)[C@@H](C(=O)O)[C@@H]3N2C(=O)c2cnccn2)c1 | 14.6% (inactive) |
| CCC(C)NC1(c2ccccc2)CCCCC1 (stereo not given) | 12.2% (inactive) |
| COc1ccc(C(=O)C2CCCN(Cc3ccc(C)s3)C2)cc1OC (stereo not given) | 53.8% (active) |
| CCCCCCCCCCCCn1ccc(=N)cc1 | 212% (active) |
| O=C(O)[C@H]1[C@H](CO)[C@H]2Cn3c(cccc3=O)[C@@H]1N2C(=O)c1ccccc1 | 0.382% (inactive) |
| O=C(O)[C@H]1[C@H](CO)[C@H]2Cn3c(ccc(-c4ccccc4F)c3=O)[C@@H]1N2C(=O)c1cccnc1 | 19.1% (inactive) |
| CC(Cc1ccccc1)NC=O (stereo not given) | 3.77% (inactive) |
| C=CCN1[C@@H]2CN(S(C)(=O)=O)C[C@H]1C2c1ccc(Br)cc1 (stereo not given in full) | 17.3% (inactive) |
| COc1ccccc1CN1[C@@H](CO)[C@@H](c2ccccc2)C12CN(C(=O)Cc1ccccc1)C2 | -6.56% (inactive) |
| CCN(CC)C(=O)[C@@H]1C=C2c3cccc4[nH]c(Br)c(c34)C[C@H]2N(C)C1 | 13.7% (inactive) |
| CC(Cc1ccccc1)NCCC(c1ccccc1)c1ccccc1 (stereo not given) | 182% (active) |
| COC(=O)C[C@H]1CC[C@H]2NC[C@@H](O)COC[C@@H]2O1 | 44% (active) and 14.5% (inactive) |
| COC(=O)C[C@@H]1CC[C@@H]2NC[C@@H](O)COC[C@H]2O1 | 7.25% (inactive) |
| COC(=O)[C@H]1[C@H](CO)[C@H]2Cn3c(ccc(C4=CCCC4)c3=O)[C@@H]1N2C(=O)CC1CC1 | -1.71% (inactive) |
